The list is not random: actives were taken first. Their share in the collection is about 18%.
TDP1 cell CPT = qHTS for Inhibitors of human tyrosyl-DNA phosphodiesterase 1 (TDP1): qHTS in cells in presence of CPT; chicken DT40 Tdp1-/-;hTDP1 cells + 20 nM CPT, ATP luminescence, 48 h; Potency, µM (doses to about 46.2 µM), inactives show top-dose activity change, negative = growth inhibition, actives largely listed as inhibitors; 420,000 tested, 12% active; AID 686979, 2013; also: nearly all actives have a fitted effect of over 55% in size
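Cell growth measured by CellTiter-Glo luminescence after a minimum 48 h, 37 C compound exposure with 20 nM CPT in Tdp1-knockout DT40 cells stably expressing hTDP1, seeded 400/well; qHTS titration format.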
VDR inh = Inhibitors of the vitamin D receptor (VDR): qHTS; VDR-SRC2-3 peptide fluorescence polarization, 2 h; 400,000 tested, 0.93% active; Vitamin D3 receptor (Homo sapiens), P11473; Potency, µM, inactives show max response, negative = inhibition, most hits filed as inhibitors
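After 23 nl compound addition and a short centrifugation, plates sat for 2 hours at ambient temperature; polarization of fluorescence then indicated loss of VDR binding to peptide SRC2-3.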
TDP1 block = qHTS Assay for Inhibitors of Tyrosyl-DNA Phosphodiesterase (TDP1); Tyrosyl-DNA phosphodiesterase 1 (Homo sapiens), Q9NUW8; recombinant TDP1, AlphaScreen DNA substrate cleavage; Potency, µM (top dose mostly 130 µM), inactives show at the highest dose activity change, negative = inhibition, hits mostly inhibitors; 350,000 tested, 0.28% active; AID 485290, 2010; also: nearly all actives have a fitted effect of over 40% in size
Target sequence (Q9NUW8 whole entry, looked up): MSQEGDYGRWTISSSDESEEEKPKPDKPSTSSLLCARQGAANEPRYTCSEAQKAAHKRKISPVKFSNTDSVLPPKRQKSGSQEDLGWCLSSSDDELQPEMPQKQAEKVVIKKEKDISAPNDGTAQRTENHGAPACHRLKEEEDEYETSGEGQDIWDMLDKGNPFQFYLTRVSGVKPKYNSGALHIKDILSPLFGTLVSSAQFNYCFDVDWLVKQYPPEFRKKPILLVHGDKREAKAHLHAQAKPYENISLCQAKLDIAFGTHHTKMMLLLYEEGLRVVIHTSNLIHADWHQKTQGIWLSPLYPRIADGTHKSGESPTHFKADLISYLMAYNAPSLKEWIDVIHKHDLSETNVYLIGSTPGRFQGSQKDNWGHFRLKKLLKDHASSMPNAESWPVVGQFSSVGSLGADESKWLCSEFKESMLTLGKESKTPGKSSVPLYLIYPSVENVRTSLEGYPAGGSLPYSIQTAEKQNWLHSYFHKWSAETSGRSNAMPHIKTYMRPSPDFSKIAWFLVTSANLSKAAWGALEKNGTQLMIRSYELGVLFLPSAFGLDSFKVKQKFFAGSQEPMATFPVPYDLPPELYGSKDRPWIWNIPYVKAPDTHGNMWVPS
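Here, a 5' biotin and 3' phosphotyrosine-FITC DNA oligonucleotide reports Tdp1 activity: intact substrate bridges AlphaScreen beads, while cleavage leaves a 3' phosphate and drops signal. All incubations at room temperature.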
PLK1 PBD block = qHTS for Inhibitors of PLK1-PDB (polo-like kinase 1 - polo-box domain): Primary Screen | Serine/threonine-protein kinase PLK1 (Homo sapiens), P53350 | Plk1 PBD binding of FITC phosphopeptide, fluorescence polarization | Potency, µM, for the others: max response, negative = inhibition, actives largely listed as inhibitors | 360,000 tested, 2.8% active | AID 720504, 2013; also: series mostly up to about 57 µM; nearly all actives have a fitted effect of over 65% in size
DT40 TDP1 no CPT = qHTS for Inhibitors of human tyrosyl-DNA phosphodiesterase 1 (TDP1): qHTS in cells in absence of CPT; DT40 Tdp1-/- hTDP1 cells, no CPT, ATP luminescence, 48 h; Potency, µM (top dose mostly 46.2 µM), without a hit: at the highest dose activity change, negative = growth inhibition, most hits filed as inhibitors; 420,000 tested, 15% active; also: nearly all actives have a fitted effect of over 55% in size
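No-CPT arm: Tdp1-/-;hTDP1 DT40 cells (400/well) plus compounds, incubated ≥48 hr at 37 °C. Readout CellTiter-Glo luminescence.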
GCN5L2 inh = qHTS Assay for Inhibitors of GCN5L2. GCN5L2 HAT assay, ThioGlo1 CoA-SH fluorescence. Potency, µM (highest dose often 58.9 µM), inactives show at the highest dose activity change, negative = inhibition, usual class: inhibitors. 390,000 tested, 0.21% active
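Titration-based screen in which CoA formation is detected via maleimide probe ThioGlo1 (50uM) turning fluorescent on thiol reaction; substrates H3(1-25) 75uM and acetyl-CoA 70uM, GCN5L2 20nM, 20 min incubation at room temperature.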
* = called active by the depositor; ? = inconclusive; nt = no result shown; ! = repeats disagree; [ ] = dose if it differs, or a comment. Calls follow the shape of the dose curve; as a rule, active = well fitted curve in the direction sought with a large enough effect; inconclusive = small, poorly fitted or top-dose-only effect, or another doubt; inactive = no such curve, though single readings can be large; an effect the other way counts as inactive or inconclusive. % is scaled to controls: 0 for no effect and ±100 for the full control effect; potency is read from the fitted curve at half-maximal effect.

SMILES	TDP1 cell CPT	VDR inh	TDP1 block	PLK1 PBD block	DT40 TDP1 no CPT	GCN5L2 inh
O=[N+]([O-])c1cc(S(=O)(=O)C(F)(F)F)ccc1Sc1nc2ccccc2[nH]1	7.3µM*	?	6%	?	7.3µM*	-17%
COc1ccc(NC(=S)N(Cc2ccc(C(=O)O)cc2)Cc2ccc(OC)c(OC)c2)cc1	11%	-10%	1%	?	9%	-4%
CCCC(=O)OCc1cnc(C)c2oc(=O)c(C(=O)Nc3ccc(F)cc3C)cc12	?	1%	9%	nt	-36%	-9%
CCN=C1S/C(=C\c2cc(OCC)c(O)cc2Br)C(=O)N1CC	21µM*	-5%	-3%	8%	12µM*	0%
CCOc1cccc2sc(N(Cc3cccnc3)C(=O)C3CCCCC3)nc12	?	6%	5%	nt	?	-10%
CCC(CC)C(=O)N(CCc1ccc(OC)cc1)Cc1nc2ccccc2c(=O)[nH]1	23µM*	0%	8%	-2%	21µM*	-5%[0.501 µM]
O=S(=O)(c1cccc(C(F)(F)F)c1)N1CCC(c2cc(-c3cccc4ccccc34)n[nH]2)CC1	21µM*	?	1%	19µM*	?	-8%
Cc1cc(=O)oc2cc(Oc3ccc([N+](=O)[O-])cc3[N+](=O)[O-])ccc12	5.2µM*	-24%	6%	-3%	4.6µM*	37%
O=C(NCc1ccc(F)cc1)c1cc(C2CCCCN2C(=O)CCc2ccccc2)on1 (stereo not drawn)	-19%	nt	nt	4%	-27%	nt
Cc1cccc(-n2ncc3c(N(CCO)CCO)ncnc32)c1	-5%	-4%	0%	2%	-12%	0%
CC(=O)N1CCN(c2nc(-c3ccco3)c3c(c2C#N)CC(C)(C)SC3)CC1	?	-9%	-5%	-29%	23µM*	-11%
Cc1ccc(OCCn2nnc3sc4c(c3c2=O)CCC(C(C)(C)C)C4)cc1 (stereo not drawn)	-23%	5%	-2%	nt	-20%	-27%
CCOc1ccc(Cl)cc1-c1cc(C(=O)NCC2CCCCC2)[nH]n1	4.1µM*	nt	nt	2%	6.5µM*	nt
CCc1sc(C(=O)NNC(=O)CNC(=O)c2ccccc2F)cc1C	-10%	3%	0%	-13%	-9%	-1%
Nc1ncnc2c1ncn2[C@@H]1O[C@H](CO)[C@@H](O)[C@H]1O	-11%	0%	0%	3%	-28%	2%
O=C(CSc1nc2nccnc2c(=O)n1CCc1c[nH]c2ccccc12)Nc1ccccc1	21µM*	16%	6%	nt	15µM*	3%
Cc1ccc(CN(C)C(=O)c2cccc(S(=O)(=O)N3CCCC3)c2)cc1	?	10%	0%	-2%	?	0%
CC1(c2nnnn2Cc2ccccc2)CCC(=O)N1Cc1cccc(C(F)(F)F)c1 (stereo not drawn)	-2%	nt	nt	-3%	-22%	nt
CN1C[C@H]2CON(C)[C@H]2C[C@H]1c1cccc(-c2ccc(C#N)cc2)c1	-14%	5%	nt	-19%	-2%	nt
CCOc1ccc2nc(NC(=O)C3CCCO3)sc2c1 (stereo not drawn)	-27%	-8%	0%	-10%	-6%	-3%
C=C(c1ccc(C(=O)O)cc1)c1cc2c(cc1C)C(C)(C)CCC2(C)C	-11%	?	nt	nt	?	6.3µM*
Cc1ccc(-c2csc(NC(=O)CSc3nc(C)cc(=O)[nH]3)n2)cc1	18µM*	?	7%	?	18µM*	0%[0.501 µM]
CCOc1ccccc1Nc1nc2ccccc2nc1NS(=O)(=O)c1ccc(Cl)cc1	?	-7%	nt	nt	5.2µM*	-6%
CCOCCCN(Cc1cc2cc(C)cc(C)c2[nH]c1=O)C(=O)N(CC)CC	15µM*	4%	5%	-2%	16µM*	-16%
CC(C)Oc1ccc(CNC(=O)c2ccc3nc(Cc4ccccc4)oc3c2)cc1	?	14%	1%	nt	-28%	-2%
SMILES	TDP1 cell CPT	VDR inh	TDP1 block	PLK1 PBD block	DT40 TDP1 no CPT	GCN5L2 inh
O=C(Cc1nc2ccccc2[nH]1)c1ccc(Br)cc1	?	-27%	3%	-8%	?	-8%
COc1ccc(NC(=O)CN(C)CC(=O)Nc2cccc(S(=O)(=O)N(C)c3ccccc3)c2)cc1	?	-5%	8%	-4%	?	-2%
COc1ccc(Cn2c(CO)cnc2SCc2ccc(C)cc2)cc1	18µM*	4%	8%	nt	?	4%
CCC(C)Sc1cc(-c2nc3ccccn3c2NC2CCCCC2)ccc1OC (stereo not drawn)	12µM*	-5%	0%	-7%	15µM*	-14%
O=C(Cc1ccccc1)N/N=C/c1ccc([N+](=O)[O-])s1	21µM*	-14%	-7%	-10%	23µM*	-4%
CCOC(=O)C1CCCN(C(=O)CSc2ccc(NC(C)=O)cc2)C1 (stereo not drawn)	3%	-25%	7%	21µM*	-13%	-1%
O=C(NC(=S)Nc1ccc2c(c1)OCO2)c1ccccc1	-3%	-2%	0%	-9%	0%	-3%
O=C(O)c1ccccc1C(=O)Nc1ccc(Nc2ccccc2)cc1	?	nt	nt	-2%	-1%	nt
Fc1ccc(-c2nc3c4ccccc4ccn3c2CC2CCCCC2)cc1	15µM*	nt	nt	7%	21µM*	nt
Cc1cc2oc(=O)cc(Cn3ncc(Cl)c(Cl)c3=O)c2cc1Cl	3.3µM*	?	3%	-27%	3.3µM*	-24%
COc1cc2c(cc1OC)C(C)N(C(=O)c1cc3n(n1)C(C(F)(F)F)CC(c1ccco1)N3)CC2 (stereo not drawn)	?	9%	-7%	-10%	?	-9%
O=c1[nH][nH]c2c(N=Cc3ccccc3O)ccc(F)c12	?	?	-9%	11µM*	?	?
CCCOc1ccccc1/C=C(\C#N)C(=O)Nc1cccnc1	-3%	-17%	8%	-3%	-11%	-1%
O=C(OCc1ccc([N+](=O)[O-])cc1)c1cnc(Cl)c(Cl)c1	3%	11%	nt	-8%	-6%	-4%
COc1ccc(CCNC(=O)c2ccc(CSc3ccc(Cl)cc3)o2)cc1OC	13µM*	nt	nt	nt	13µM*	nt

Screens (PubChem BioAssay)
